The values that follow come from PubChem BioAssay AID1942 (Johns Hopkins Ion Channel Center, 2009).

Each structure is given as a SMILES string. Out of some 2,400 compounds screened, about 580 (24%) were called active. Only a sample is shown. A number with no mark means an inactive call.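 How the source made its calls: active means activity change at or above the mean plus 3 SD of buffer wells without dofetilide, per plate; inactive means the rest.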

This assay deals with Potassium voltage-gated channel subfamily KQT member 2 (Rattus norvegicus) (UniProt O88943). Briefly: KCNQ2 potentiation in CHO cells – cell-based, FluxOR thallium flux, counter-screen for hERG block protector project, confirmation (AID 1942).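 Further: normalized value minus buffer-control mean plus three SD of buffer wells.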 The note with it: FluxOR thallium flux fluorescence, at 10 µM, active compounds read high. On the technique in general: Counterscreens check selectivity or assay interference.
Potassium voltage-gated channel subfamily KQT member 2 (Rattus norvegicus), sequence (O88943 whole entry, looked up): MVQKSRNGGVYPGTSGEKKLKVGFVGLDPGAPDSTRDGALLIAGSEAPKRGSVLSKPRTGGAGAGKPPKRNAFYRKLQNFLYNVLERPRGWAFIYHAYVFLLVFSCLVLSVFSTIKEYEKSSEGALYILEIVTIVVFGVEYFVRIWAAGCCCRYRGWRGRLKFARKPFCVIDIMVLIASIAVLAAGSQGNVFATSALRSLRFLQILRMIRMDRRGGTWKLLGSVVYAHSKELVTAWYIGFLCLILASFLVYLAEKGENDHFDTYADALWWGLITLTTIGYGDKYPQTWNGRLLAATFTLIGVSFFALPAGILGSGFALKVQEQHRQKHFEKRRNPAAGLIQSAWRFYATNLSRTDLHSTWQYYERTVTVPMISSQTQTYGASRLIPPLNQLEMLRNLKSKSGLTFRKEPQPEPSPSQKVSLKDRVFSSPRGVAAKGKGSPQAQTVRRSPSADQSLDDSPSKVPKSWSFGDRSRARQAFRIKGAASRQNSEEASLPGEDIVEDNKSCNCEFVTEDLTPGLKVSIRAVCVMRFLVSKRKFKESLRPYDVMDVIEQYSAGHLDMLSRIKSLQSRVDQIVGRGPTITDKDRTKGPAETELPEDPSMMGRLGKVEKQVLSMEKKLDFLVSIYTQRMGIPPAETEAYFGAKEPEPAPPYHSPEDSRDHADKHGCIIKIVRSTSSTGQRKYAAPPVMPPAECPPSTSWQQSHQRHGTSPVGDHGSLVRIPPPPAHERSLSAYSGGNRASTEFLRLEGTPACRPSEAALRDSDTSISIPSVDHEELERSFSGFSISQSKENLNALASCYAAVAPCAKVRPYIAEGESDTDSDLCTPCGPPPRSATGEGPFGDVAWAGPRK
Take `CCCc1cc(C(=O)NNC(=S)Nc2cccc(C)c2)cs1`: the activity change, less the hit threshold is -16.5%.
For `CS(=O)(=O)Nc1cccc(-c2cn3ccccc3n2)c1`, the activity change, less the hit threshold is -6.5%.
For `CCN(CC)c1ccc(NC(=S)NC(=O)c2cccs2)cc1`, the activity change, less the hit threshold was -9.5%.
On to `CC1Cc2ccccc2N1C(=S)NC(=O)c1cccc(Br)c1` (stereo not drawn), for which the activity change, less the hit threshold is 121% (active).
As for `Cc1occc1C(=O)Nc1cccc([N+](=O)[O-])c1`, the figure is -10.3%; as for `CCOc1ccc(-c2cccc(NC(=O)c3ccc(Br)o3)c2)nn1`, -30.4%.
With `Nc1ncnc(NC2CCS(=O)(=O)C2)c1[N+](=O)[O-]` (stereo not drawn) the figure was -11.2%; with `CCc1ccc(/C=C/C(=O)C2C(=O)c3ccccc3C2=O)cc1`, 37.2% (active).
As for `COC(=O)c1sc(NC(=S)NC(=O)c2ccc(C)cc2)nc1C`, the figure is -13.3%.
With `CCn1c(O)c(N=NC2=NC(=O)CS2)c2cc(C)ccc21`, the activity change, less the hit threshold is -10.5%.
For the compound `O=S(=O)(NC(=S)NC1CCCCC1)c1ccc(Br)cc1`, the activity change, less the hit threshold is 5.4% (active).
Regarding `Clc1ccc(Cc2ccccc2)nn1`, the activity change, less the hit threshold was -12.9%.
As for `CCC(C)N(C(=O)CSc1nnc(NC(C)C)s1)C1CCS(=O)(=O)C1` (stereo not drawn), the figure is -15.4%; as for `Cc1ccc(/C=C/C(=O)c2ccccc(=O)c2O)cc1C`, 28.9% (active).
Turning to `COc1cccc(C(=O)NNC(=O)C(=O)Nc2cccc(Cl)c2C)c1`, the activity change, less the hit threshold was 54.1% (active).
As for `Cc1ccccc1Cn1c(O)c(N=NC(=S)Nc2ccccc2F)c2ccccc21`, the figure is -20.7%; as for `Cc1cccc(N2CCN(C(=O)CNC(=O)c3cccc([N+](=O)[O-])c3)CC2)c1C`, -27.6%; as for `O=C(NC(=S)Nc1ccccc1)c1cncc(C#Cc2ccccc2)c1`, -13%.
For the compound `C=CCN(c1ccccc1)S(=O)(=O)c1cccc(C(=O)Nc2nnc(SCC)s2)c1`, the activity change, less the hit threshold was -20.2%.
With `O=C(Cc1cccs1)Nn1c(Cc2cccs2)nc2ccccc2c1=O` the figure was 54.3% (active).
As for `CC1=CC(=O)C(C(C)C)=CC1=NC(=O)c1ccc(C)cc1`, the figure is -15.5%; as for `S=C(NCCc1ccccc1)N/N=C/c1c(Cl)cccc1Cl`, -18.4%.
With `O=C(Nc1c[nH]c(=O)[nH]c1=O)c1ccc2c(c1)C(=O)N(c1cccc([N+](=O)[O-])c1)C2=O`, the activity change, less the hit threshold is -9.9%.
As for `CC(C)OC(=O)c1c(NS(=O)(=O)c2ccccc2)sc2c1CCCC2`, the activity change, less the hit threshold was 9.1% (active).
In the case of `O=C1C=C(c2ccccc2)OC(=O)C1C(=O)c1ccccc1` (stereo not drawn), the activity change, less the hit threshold is -12.8%.
As for `CCN1CCN(CCNC(=O)CCCn2nc(C)c3c(C)n(-c4ccc(C)cc4)nc3c2=O)CC1`, the figure is -21%.
With `Cc1cc(C)c(S(=O)(=O)Nc2cccc(-n3cnnn3)c2)c(C)c1` the figure was -20.5%; with `O=c1c2cc(Br)ccc2nc(-c2cccc(C(F)(F)F)c2)n1O`, 126% (active); with `COC(=O)C1=NN(C(=O)c2cccc(Br)c2)C(O)(c2ccc(Cl)cc2)C1` (stereo not drawn), 134% (active).
As for `CC(=O)c1c(N2CCCC2)[nH]c(-c2ccccc2)nc1=S`, the figure is -6%; as for `O=C(O)c1ccc(CNC(=O)C23CC4CC(CC(C4)C2)C3)cc1`, -18.2%.
In the case of `CN(CC(=O)Nc1ccc(Cl)cc1)C(=O)c1cccc(S(=O)(=O)NCc2ccccc2)c1`, the activity change, less the hit threshold was -17.3%.
Take `Cc1nc2c(C(=O)NCc3cccs3)cnn2c(C)c1Cc1ccccc1`: the activity change, less the hit threshold was -25.2%.
Take `O=C(Nc1nc(=O)c2ccccc2s1)c1ccc(Cl)cc1`: the activity change, less the hit threshold is -5.6%.
Regarding `O=C(O)c1cc(NN=C2c3ccccc3-c3ccccc32)ccc1Cl`, the activity change, less the hit threshold is 32.4% (active).
With `CCCCCOc1ccc(C2C(C(C)=O)=C(C)Nc3ncnn32)cc1OC` (stereo not drawn) the figure was -11.7%.
On to `CCc1ccc2nc(NC(=O)c3cc(C)on3)sc2c1`, for which the activity change, less the hit threshold was -6.5%.
As for `Cc1ccc(NC(=O)CCC(=O)OCC(F)(F)C(F)F)cc1`, the figure is -23%.
With `CCN(CC)C(=O)CN1C(=O)c2cccc3cccc(c23)C1=O` the figure was -24.8%.
As for `CCOC(=O)Cc1nc2ccccc2o1`, the figure is -2.9%.
As for `CCc1ccc(OCC(=O)Nc2ncn[nH]2)cc1`, the activity change, less the hit threshold was -16.1%.
As for `CCOC(=S)NC(=O)c1sc2ccccc2c1Cl`, the figure is 51.3% (active).
With `CC1Oc2ccccc2N(CC(=O)N2CCCCCC2)C1=O` (stereo not drawn) the figure was -17.7%; with `O=S(=O)(Nc1nc(-c2sccc2Cl)cs1)c1cc(Cl)ccc1Cl`, 105% (active).
For the compound `Cn1sc(NC(=O)c2cccc(Cl)c2)nc1=O`, the activity change, less the hit threshold was -5.4%.
With `O=C(N/N=C/c1cccs1)C(=O)Nc1cccc(Cl)c1` the figure was -12.5%; with `O=c1c(Cc2ccccc2)c(O)nc2n1CCCS2`, -10.3%.
As for `COc1ccc(/C=C/C(=O)Nc2ccccc2C(=O)O)cc1OC`, the figure is 4.9% (active).
With `CN1C(=O)c2ccc(C(=O)NCc3ccccc3)cc2C1=O` the figure was -20.8%; with `CCC1(c2ccc(Cl)cc2)NC(=S)N(c2ccc(C)cc2)N1` (stereo not drawn), 83.8% (active).
For `COc1cccc(CCNS(=O)(=O)CCNC(=O)c2cccc(OC)c2)c1`, the activity change, less the hit threshold is -13.6%.
As for `Cc1ccc(OCCC(=O)OC(C)C(=O)Nc2ccc(Cl)cn2)cc1` (stereo not drawn), the figure is -8.9%.
Regarding `O=C(OCC(=O)N1CCOCC1)c1ccc(Cl)cc1[N+](=O)[O-]`, the activity change, less the hit threshold is -13.6%.
With `O=C(O)c1ccc(Cl)cc1Nc1nc2cc(Cl)ccc2o1` the figure was -1.7%; with `C/C(=N/NC(=O)c1cc2ccccc2cc1O)c1ccco1`, 72.8% (active); with `CCc1nnc(NC(=O)c2cccc(C(=O)Nc3nnc(CC)s3)n2)s1`, -22.2%.
With `O=C(N1CCOCC1)N1CCC(c2nc(-c3ccc(S(=O)(=O)N4CCOCC4)cc3)no2)CC1` the figure was -23.6%; with `CSc1nc(C)c2c(n1)N(c1ccc(C(C)C)cc1)CC2`, -17.3%; with `CCCCCn1c(=S)[nH]c2ncccc2c1=O`, 17.1% (active).
With `CCOc1ccc(N=Nc2ccc(O)c3ncccc23)cc1` the figure was -5.6%; with `CNC(=O)COC(=O)c1cccc(S(=O)(=O)N2CCN(c3ccc(F)cc3)CC2)c1`, -11.1%; with `CNC(=O)c1[nH]cnc1C(=O)Nc1ccccn1`, -9.6%.
`S=c1nc[nH]c2c1sc1nc(-c3ccccc3)c3c(c12)CCCC3`: the activity change, less the hit threshold was -4.2%.
With `O=C(c1n[nH]c2c1CCCC2)n1ccnc1`, the activity change, less the hit threshold is -12.7%.
As to `COC(=O)C1CCCN1C(=O)COc1ccc(Cl)cc1Br` (stereo not drawn), the activity change, less the hit threshold was 8.6% (active).
With `O=C(CSc1nnc(NC(=O)c2ccc(S(=O)(=O)N3CCOCC3)cc2)s1)Nc1ccccc1C(F)(F)F`, the activity change, less the hit threshold is -15.6%.
For the compound `Oc1ccc(Br)cc1-c1n[nH]c(=S)n1Cc1ccccc1`, the activity change, less the hit threshold was -4.7%.
As for `Cc1ccc2[nH]cc(CCNC(=O)/C=C/c3ccco3)c2c1`, the figure is -22.5%.
As for `CCCCCCc1c(O)nc(SCC(=O)O)[nH]c1=O`, the figure is -23.9%; as for `O=C(CN1CCN(Cc2ccccc2)CC1)NCc1ccccc1Cl`, -10.1%; as for `CC(CCc1ccccc1)NC(=S)NC(=O)c1ccco1` (stereo not drawn), 15.2% (active).
With `COc1cc(C(=O)NCc2ccc(-c3nc4ccccc4o3)cc2)cc(OC)c1OC` the figure was -13.9%.
For the compound `O=C(O)CN1C(=O)C(=O)N(Cc2ccc(C(F)(F)F)cc2)C1=O`, the activity change, less the hit threshold was -4.3%.
As for `Cc1ccc(-n2ncc3c2CCCC3NC(=O)c2csnn2)cc1C` (stereo not drawn), the figure is -24.7%; as for `COc1ccc(/C=C/C(=O)NC(=S)NNC(=O)c2cccs2)cc1`, -21.3%.
On to `COc1ccc(CCNC(=O)c2ccc3c(c2)OCO3)cc1`, for which the activity change, less the hit threshold was -18%.
As for `O=C(NC(=S)Nc1nc2ccccc2s1)c1ccco1`, the figure is 40.4% (active).
Take `COc1ccccc1Cn1c(=S)[nH]c2ccc(Br)cc2c1=O`: the activity change, less the hit threshold is -7.4%.
As for `C/C(Nc1cccc(F)c1)=C(/C#N)C(N)=O`, the figure is -14.7%; as for `COc1ccc(OC(=O)Cc2cccc3ccccc23)cc1`, -8.5%; as for `COc1ccc(N(CC(=O)NCc2cccnc2)S(=O)(=O)c2ccccc2[N+](=O)[O-])c(OC)c1`, -23.8%.
For `S=c1nc(C2CC2)[nH]c2ccccc12`, the activity change, less the hit threshold is 35.2% (active).
On to `Cn1c(=O)c(Sc2ccccc2)c(O)c2ccccc21`, for which the activity change, less the hit threshold is -8.1%.
With `CCOC(=O)C(=CNc1cc(C)nn1C(C)(C)C)C(=O)OCC` the figure was -8.9%.
With `NC(=O)[C@@H]1CCCN1Cc1nc(Cc2ccccc2Cl)no1` the figure was -17.5%.
With `Cn1c(=S)[nH]c2sc3c(c2c1=O)CCC(C(C)(C)C)C3` (stereo not drawn), the activity change, less the hit threshold is 70.3% (active).
Consider `c1ccc(SSc2ccccn2)nc1`, for which the activity change, less the hit threshold was -14%.
With `C=CCN(c1ccc(C(=O)NC(C)C)cc1)S(C)(=O)=O` the figure was -16.8%; with `CC(C)CNC(=S)NC(=O)c1ccc(Cl)cc1`, -3.9%; with `S=c1[nH]c(-c2ccc(Cl)cc2)cs1`, 119% (active).
As for `O=C(NC(=S)Nc1cccc(Cl)c1N1CCCCC1)c1cccs1`, the figure is -12.7%.
With `O=C(O)C1CCN1C1CCCCC1` (stereo not drawn) the figure was -22.9%; with `C[n+]1ccccc1COc1ccc(C(C)(C)C)cc1`, -21.7%.
In the case of `C/C(=N\Nc1cc(N2CCOCC2)ncn1)c1cccc([N+](=O)[O-])c1`, the activity change, less the hit threshold is -15.9%.
With `Cc1ccc(/C=N/NC(=O)c2cc(-c3ccncc3)nc3ccccc23)o1` the figure was -26.9%; with `CC1=NN(c2ccccc2)C(=O)/C1=C/c1ccc(-c2ccc(C)c(C(=O)O)c2)o1`, -18.9%.
`O=C(N/N=C\c1coc2ccccc2c1=O)c1ccco1`: the activity change, less the hit threshold is -15.7%.
Consider `Cn1c(CNC(=O)c2ccccc2F)nnc1SCc1nc2ccccc2c(=O)[nH]1`, for which the activity change, less the hit threshold is -4.7%.
